Our source for the growth values is PubChem BioAssay (NCI).

Compounds without any hit were thinned out: in the full panel of roughly 83,000, 20% have a hit.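 48-hour exposure, single concentration, 96-well plates; percent growth endpoint where 0 means no net growth. Active: below 10.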 Activity calls are given as the source filed them.

The test system of this experiment is HL-60(TB) leukemia. Put plainly: NCI-60 one-dose screen, 48 h (100 = growth as untreated, 0 = no growth, -100 = all killed). The conditions noted are these: 10 µM unless noted.
On to `COC1=C(C)C(=O)c2c(c(CCCl)c3n2CCC3OC(C)=O)C1=O` (stereo not given), for which the growth is 34.2% (inactive).

`N=C(N)c1ccc(-c2ccc(-c3ccc(F)cc3)s2)nc1`: the growth was -28% (active).

`CN(C)CCS(=O)(=O)CCN(C)C`: the growth is 110% (inactive).

`O=C(O)c1cccc(S(=O)(=O)c2ccccc2)c1`: the growth is 92% (inactive).

Take `O=C(Nc1ccc(-c2ccnc(Nc3ccc(N4CCOCC4)cc3)n2)cc1)[C@@H]1CCCN1`: the growth was 39.8% (inactive).

For `COc1ccc(/C=N/NC(=O)c2cnn(CC(O)Cc3ccccc3)c2N)cc1OC1CCCC1` (stereo not given), the growth was 105% (inactive).

For the molecule `CN(C)CC1(C)Cc2ccsc2C1O` (stereo not given), the growth was 93% (inactive).

For the molecule `N#Cc1cnn(-c2nc3c(Cl)cccc3s2)c1N`, the growth was 97.7% (inactive).

`Cn1c2ccccc2c2c3[nH][nH]c(=O)c3c3c4ccccc4[nH]c3c21`: the growth was 4.77% (active).

Consider `N#Cc1cc2[nH]c3ccc(OC(F)(F)F)cc3c2oc1=O`, for which the growth is 99.8% (inactive).

`COc1ccc(Cn2cc(C(=O)Nc3cccnc3Nc3ccccc3)nn2)cc1`: the growth was 104% (inactive).

Turning to `COc1ccc(OC)c(/C=C/C(=O)c2c(C)nc3ccccc3c2/C=C/c2ccccc2)c1`, the growth was 47% (inactive).

Take `Brc1ccc(Nc2nc(Nc3cnc4ccccc4c3)c3[nH]cnc3n2)cc1`: the growth is 92.9% (inactive).

`O=C(c1ccccc1)C(Br)[N+](=O)[O-]` (stereo not given): the growth is 62.3% (inactive).

In the case of `CC1=CC(=NN=c2cc(C)n([O-])c(C)c2)C=C(C)[N+]1=O`, the growth was 37.6% (inactive).

For the molecule `CCCCCCCCCCC/C=C\C[C@H](O)C/C=C1/C(=O)C=C[C@@H]1C/C=C\CCCC(=O)OC`, the growth is -20% (active).

`CC(Cc1cccc2ccccc12)C(N)=O` (stereo not given): the growth is 99.5% (inactive).

As to `Cc1ccc2nc(NC(=O)CSc3nc(Nc4ccc([N+](=O)[O-])cc4)c(C#N)c(-c4ccccc4)n3)sc2c1`, the growth is 95.2% (inactive).

For the molecule `CC1CCC2C(C)(C)C3CC12CC1OC13C` (stereo not given), the growth was 125% (inactive).

As for `Cc1ccc(-n2nnc(C3=NCCc4c3[nH]c3ccc(Cl)cc43)c2C)cc1`, the growth was 39.4% (inactive).

Take `CCCCCCNC(=O)Oc1ccc(/C(=C(/CC)Cc2ccccc2)c2ccc(OCCN3CCCCC3)cc2)cc1`: the growth is 75.1% (inactive).

Consider `COc1cc(/C=C/C(=O)N2CCN(C(=O)c3cc(OC)c(OC)c(OC)c3)CC2)ccc1OCCCOc1cc2c(cc1OC)C(=O)N1CCC[C@H]1C=N2`, for which the growth is -28% (active).

Turning to `O=C1Nc2ccccc2/C1=C\c1ccccc1O`, the growth is 75.2% (inactive).

As to `COc1cc(-c2nc3occn3c2-c2ccnc(NCCCNS(=O)(=O)c3ccc(O)cc3)n2)ccc1F`, the growth is 95.3% (inactive).

For `O=[N+]([O-])c1cnc(Sc2ccncn2)s1`, the growth was -20.2% (active).

As for `CCOC(=O)CSc1c(-c2ccccc2)c2cc(Cl)ccc2[nH]c1=O`, the growth is 84.7% (inactive).

Take `CCC(C)(O)CCC(C)(O)CC` (stereo not given): the growth was 101% (inactive).

Take `COc1ccc(/C=N/NC(=O)Cn2c(-c3ccc(S(C)(=O)=O)cc3)nc3cc(Cl)ccc32)cc1`: the growth is -51.6% (active).

As for `N=C(N)c1ccc(-c2ccc(-c3cc(Cl)cc(Cl)c3)s2)nc1`, the growth is -7.02% (active).

For the molecule `O=C1/C(=C/c2cn(-c3ccccc3)nc2-c2ccccc2)SC(=S)N1CCc1ccccc1`, the growth was 102% (inactive).

Take `COc1ccc(/C=N/NC(=O)COCC(=O)N/N=C/c2ccc(OC)cc2)cc1`: the growth is 102% (inactive).

As for `C[C@]12C=CC(=O)C=C1[C@@H](F)C[C@@H]1[C@@H]2[C@@H](O)C[C@@]2(C)[C@H]1CC[C@]2(O)C(=O)CO`, the growth was 107% (inactive).

With `COc1cc(/C=N/NC(=O)c2cnn3c2NC(c2ccccc2)C3)ccc1OCc1ccccc1` (stereo not given), the growth is -0.0884% (active).

Take `COc1ccc(C2C(C#N)=C(N)Oc3c2sc2c(F)cccc32)cc1` (stereo not given): the growth was -29% (active).

As to `O=C(Nc1ccc(Cl)c(Cl)c1)OCn1ncc2ccc([N+](=O)[O-])cc21`, the growth is 96.3% (inactive).

Consider `COc1cc(C2CC(=O)Nc3c2cnn3C)cc(OC)c1OC` (stereo not given), for which the growth is 97.6% (inactive).

Take `C=C(C)C1CCC2(C)OC2C1` (stereo not given): the growth is 95.6% (inactive).

Turning to `CC/C(=C(/c1ccc(O)cc1)c1ccc(OCCN2CCCCCC2)cc1)c1ccc(Cl)cc1`, the growth was 53.9% (inactive).

For `Cc1cc(C)n(C(=O)c2nn(-c3ccc(Cl)cc3)cc2O)n1`, the growth was 39.8% (inactive).

Regarding `CC(C)(C)n1cc(-c2ccnc(NCCCNS(=O)(=O)c3cccc(F)c3)c2)c(-c2cccc(O)c2)n1`, the growth was 35.4% (inactive).
